According to ChEMBL document CHEMBL3988442, “University of Dundee, Small-Polar-MMV Screening Library” (2021):
Hit rate of the full screen: of about 48,000 compounds, about 13,000 (27%) showed an effect of 50% or more. The list shows a part of the results.

system: Wolbachia pipientis; assay: Anti-Wolbachia Cell-Based Screen; type: functional; set-up: scale not given: in the data most compounds retested in dose-response had high values; settings: 5 µM

Row | Compound | Percent Effect [%]
1 | Cc1ccc(N2CCCC3(CCCC(=O)N3)C2)nn1.O=C(O)C(F)(F)F (stereo unspecified) | -15.09
2 | CS(=O)(=O)NC[C@H]1Cn2c(-c3ccc4c(c3)OCCO4)cnc2CO1 | -15.67
3 | O=C(c1ccc(N2CCCC2)nn1)N1CCc2ccccc21 | 13.46
4 | COc1ccc(-c2noc(Cn3cnc(C)c3)n2)c(OC)c1OC | 10.58
5 | Cc1nccc([C@@H]2C[C@@H]3CCN(S(=O)(=O)N(C)C)C[C@H]3O2)n1 | 88.34
6 | Cn1c(SCc2noc(-c3ccsc3)n2)nnc1C1CCS(=O)(=O)C1 (stereo unspecified) | -1.02
7 | Cc1ccc(C(=O)NCCCN2CCOCC2)c(Cl)c1 | -7.154
8 | c1cnn(CC2CN(CCc3ccncc3)CCO2)c1 (stereo unspecified) | 0.6004
9 | CN(C)CCOc1ccccc1N1CCN(C(=O)C(C)(C)C#N)CC1 | 12.48
10 | Cn1c(Cn2ccnc2)nnc1C1CCN(C(=O)c2ccncc2)CC1 | 74.15
11 | O=c1[nH]nc2c(S(=O)(=O)N3CCCCCC3)cccn12 | 159
12 | N#Cc1cccnc1N1CCCC(CO)(Cc2ccc(F)cc2)C1 (stereo unspecified) | -22.45
13 | Cc1ccccc1C(=O)Nc1ccc([C@H]2OCC(=O)N(C)[C@@H]2CO)cc1 | -10.53
14 | COc1cc(C)nc(N2CCN(C(=O)c3cc(Cl)c[nH]3)CC2)n1 | 7.277
15 | O=C(NCC1CCOCC1)[C@H]1C[C@@H]2CCN(Cc3ccccc3)C[C@H]2O1.O=C(O)C(F)(F)F | 108.7
16 | Cc1cccc(C(=O)N2C[C@@H]3[C@H](CC(=O)N4CCCC4)[C@@H]3C2)n1 | -9.844
17 | CCn1c(C2CCCN(Cc3cc(OC)cc(OC)c3)C2)nn(C)c1=O (stereo unspecified) | -1.28
18 | Cc1ccc(C(=O)N2CCN3C[C@H](Oc4cncnc4)C[C@H]3C2)cn1 | -3.915
19 | Cn1nc2c(c1NC(=O)c1cccs1)CCC2 | 116
20 | O=C(N1CCCO1)[C@@]12CCO[C@@H]1CCN(Cc1ccc(F)cc1)C2.O=C(O)C(F)(F)F | 99.96
21 | Cc1noc(C)c1C(=O)N(C)Cc1nc(-c2ccccn2)no1 | -7.046
22 | O=C(CN1C=Nc2ccccc2S1(=O)=O)NC1CCCCC1 | -27.98
23 | COCC(=O)N1CCC2(CC1)CC(=O)N(Cc1ccc(Cl)cc1)C2 | -7.837
24 | CCc1ccc(CN(C)C(=O)C2CC(=O)N(c3cccc(O)c3)C2)nc1 (stereo unspecified) | -3.145
25 | Cn1cnn(Cc2ccccc2F)c1=O | -4.03
26 | CCN1CCC2(CN(C(=O)N(C)C)CC23CCN(CC2CC2)CC3)C1=O.O=C(O)C(F)(F)F (stereo unspecified) | -42.34
